Screening results deposited in PubChem BioAssay by National Center for Advancing Translational Sciences (NCATS).
PNC assembly inh: High Content Assay for Compounds that inhibit the Assembly of the Perinucleolar Compartment | PC3M PTB-GFP, PNC prevalence imaging, 16 h; stronger effect = lower value | activity change (PNC), negative = inhibition, % at 10 µM | 140,000 compounds, 3.1% hits | AID 2417, 2010;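 active = readout at or below -70, meaning at least 70% loss of cells showing the perinucleolar compartment, a nuclear body marking cancer cells; inconclusive = readout between -30 and a set limit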
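Compounds are pinned in duplicate onto adhered PC3M cells stably expressing GFP-tagged PTB and incubated 16 h at 37 C. Cells are then fixed, nuclei stained with Hoechst, and PNC-positive cells counted.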
ALOX12 inhib: qHTS Assay for Inhibitors of 12-hLO (12-human lipoxygenase). purified 12-hLO, xylenol orange hydroperoxide absorbance. Potency, µM (doses to about 57.1 µM), most hits filed as inhibitors. 150,000 compounds, 0.12% hits; note: nearly all actives have a fitted effect of over 55% in size
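Purified human 12hLO (150 nM), preincubated 15 min with compound, then 40 uM arachidonic acid for 30 min, room temperature, Hepes pH 7.0 with 0.01% Triton X-100. Hydroperoxide detected by ferrous iron/xylenol orange; 573/405 nm absorbance ratio gives reaction progress.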
IMPase cell inh: qHTS Assay for Identifying the Cell-Membrane Permeable IMPase Inhibitors; AID 901, 2007; CHO-M1 cells, IP1 accumulation, HTRF TR-FRET ratio; Inositol monophosphatase 1 (Rattus norvegicus), P97697; 120,000 tested, under 10 active; inhibition (IP1 accumulation), % at 46.1 µM; active = well fitted curve in the direction sought with a large enough effect in the signal ratio, not every such curve was filed as active; inconclusive = small, poorly fitted or top-dose-only effect, or a change in a side signal; inactive = no such curve, though single readings can be large or run the other way; the % refers to the signal ratio;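 note: cells stimulated with carbachol in lithium chloride buffer; higher means more IMPase inhibition seen as more IP1 and lower FRET ratio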
Target sequence (P97697 whole entry, looked up): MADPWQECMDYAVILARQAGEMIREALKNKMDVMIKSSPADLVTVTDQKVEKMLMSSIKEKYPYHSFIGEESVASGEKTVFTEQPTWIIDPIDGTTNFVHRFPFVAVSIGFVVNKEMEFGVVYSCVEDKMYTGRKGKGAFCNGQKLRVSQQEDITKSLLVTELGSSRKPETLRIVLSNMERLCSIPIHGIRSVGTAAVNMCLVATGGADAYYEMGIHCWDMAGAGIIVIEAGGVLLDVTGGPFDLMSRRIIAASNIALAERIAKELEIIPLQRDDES
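CHO-M1, 2000 cells/well, cultured 16–30 h; cpd up to 46 uM; carbachol (50 uM solution, stimulation buffer w/ 50 mM LiCl, pH 7.4), 30 min 37C; IP-One TR-FRET, 10 min RT; Ex 320/Em 665, 620; Hill-fit AC50.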
IMPase Li cell: qHTS Assay for Identifying the Cell-Membrane Permeable IMPase Inhibitors: Potentiation with Lithium | CHO-M1 cells, IP1 TR-FRET (IP-One), carbachol + lithium | 210,000 compounds, 0.35% hits | Potency, µM (highest dose often 59.4 µM), most hits filed as inhibitors | AID 1457, 2008;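 note: IP1 builds up when IMPase is blocked and the TR-FRET signal falls; nearly all actives have a fitted effect of over 50% in size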
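Lithium-sensitised IP1 accumulation assay; M1-expressing CHO cells treated 30 min at 37C with compound. Competitive antibody detection by time-resolved FRET followed a 10 min room-temperature lysis step.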
Each line names hits and unclear results; the compound was inactive in the other large screens. This is one part of a sample in which hits are shown more often than they occur. Unless noted, calls come from the whole dose curve; as a rule, active = well fitted curve in the direction sought with a large enough effect; inconclusive = small, poorly fitted or top-dose-only effect, or another doubt; inactive = no such curve, though single readings can be large; an effect the other way counts as inactive or inconclusive.

CCCCC(NS(=O)(=O)c1ccc(OC)cc1)C(=O)O (stereo unspecified)	PNC assembly inh -100
O=C(Cn1sc2ccccc2c1=O)NC12CC3CC(CC(C3)C1)C2	ALOX12 inhib 7.94µM
CCS(=O)(=O)NCCc1cc2c(OC)ccc(OC)c2[nH]c1=O	PNC assembly inh -100.0
O=C(NCCC1=CCCCC1)c1coc(=O)c(Br)c1	IMPase Li cell 28µM
COc1ccc(/C=N/N2CCOCC2)cc1COc1ccc(Cl)cc1	PNC assembly inh -111 (no result: IMPase cell inh)
CCCCC1(C)NC(=O)N(CC(=O)Nc2ccc(S(=O)(=O)N3CCOCC3)cc2)C1=O (stereo unspecified)	PNC assembly inh -87.1
COc1ccccc1NC(=O)CN1CCC(n2nnc3cc(F)ccc32)CC1	none
O=C(CNC(=S)N(Cc1ccccc1)Cc1cccnc1)NCCN1CCOCC1	none (no result: PNC assembly inh, ALOX12 inhib, IMPase cell inh)
Cc1cccc(NS(=O)(=O)c2ccc(Cl)c(C(=O)O)c2)c1	none (no result: PNC assembly inh, IMPase cell inh, IMPase Li cell)
CCCCC#Cc1ccccc1CC(=O)Nc1ccccc1	PNC assembly inh -119 (no result: IMPase cell inh)
CC(=O)N1CCC(N(CCN2CCOCC2)C(=S)Nc2ccccc2C)CC1	PNC assembly inh -112 (no result: IMPase cell inh)
COc1cccc(C2C(C(=O)c3cccs3)=C(O)C(=O)N2c2cc(C)on2)c1 (stereo unspecified)	IMPase cell inh inconclusive, IMPase Li cell 10µM
c1ccc(-c2cc(N3CCOCC3)nc(-c3ccccc3)n2)cc1	PNC assembly inh -83
C[C@@H]1CCCN(CP(=O)(c2ccccc2)c2ccccc2)C1	none (no result: PNC assembly inh, IMPase cell inh)
Cc1cc(C)cc(C(=O)N2CCCCCC2)c1	none
Cc1ccc(NC(=O)C(=O)NCc2ccccn2)cc1	none (no result: PNC assembly inh, ALOX12 inhib, IMPase cell inh)
COc1cc2c(cc1NC(=O)c1cccc(S(=O)(=O)N(C)C)c1)oc1ccccc12	PNC assembly inh -107 (no result: IMPase cell inh)
Cc1cc(C)n2c(SCC(=O)NC3CCCCC3)nnc2n1	none (no result: PNC assembly inh, ALOX12 inhib, IMPase cell inh)
O=S(=O)(c1ccc2ncn(O)c2c1)N1CCOCC1	none (no result: PNC assembly inh, ALOX12 inhib, IMPase cell inh)
N#Cc1c(-c2ccc(Br)cc2)nc2n(c1=O)CCCS2	PNC assembly inh inconclusive, IMPase Li cell 8.9µM
CCCC[C@]1(C2CCCC2)Cc2cc(OCC(=O)O)c(Cl)c(Cl)c2C1=O	none (no result: PNC assembly inh, IMPase Li cell)
Nc1nc(SCc2ccc(Cl)cc2Cl)nc2nc3c(cc12)CCCC3	PNC assembly inh -83 (no result: IMPase cell inh)
CN1CC(=O)N/C1=N\C(=O)Nc1ccc2c(c1)N(C)C(=O)CS2	none
Cn1cc(-c2ccno2)c(C(=O)O)n1	none (no result: PNC assembly inh, ALOX12 inhib, IMPase cell inh)
O=C(O)/C(=C\c1ccccc1)Cc1ccccc1	none (no result: PNC assembly inh, IMPase cell inh)
O=C(CN1CCCCCC1)Nc1ccccc1F	PNC assembly inh -85
CCC(=O)Nn1cnc2c(c1=O)C1(CCCCC1)Cc1ccccc1-2	PNC assembly inh -106
C/C(N)=C(/C#N)C(=O)COC(=O)c1cc(C)n(-c2ccc(F)cc2)c1C	PNC assembly inh -129
Cn1c(Cc2ccccc2)nnc1SCC(=O)Nc1ccc2c(c1)OCO2	none
COc1ccc(C(=O)NNC(=S)NC2CCCCC2)cc1OC	none
CCOc1ccc(Oc2nc(NCC(C)C)nc(N3CCOCC3)n2)nn1	none (no result: PNC assembly inh, ALOX12 inhib, IMPase Li cell)
OC(COc1ccccc1)CN1CCOCC1 (stereo unspecified)	PNC assembly inh -100
CN(C)c1ccc(-c2cncnc2Nc2ccccc2)cc1	none (no result: PNC assembly inh, ALOX12 inhib, IMPase cell inh)
O=C(NCCCCNC(=O)c1cccs1)c1cccs1	PNC assembly inh -114 (no result: IMPase cell inh)
O=C(OCCN1C(=O)c2cccc3c(N4CCOCC4)ccc(c23)C1=O)c1ccc(Cl)cc1Cl	PNC assembly inh -98
O=C(Nc1nccs1)c1cc(-c2ccco2)nc2ccccc12	PNC assembly inh -89 (no result: IMPase cell inh)
Cc1ccccc1CNS(=O)(=O)c1ccc2c(c1)OCCO2	PNC assembly inh -119
CCN(CC(=O)NCc1cccs1)S(=O)(=O)c1ccc([N+](=O)[O-])cc1	none (no result: PNC assembly inh, ALOX12 inhib, IMPase cell inh)
COc1ccc(OC)c(NC2=C(c3ccccc3)C(=O)c3ccccc32)c1	none (no result: PNC assembly inh, ALOX12 inhib, IMPase Li cell)
CCCN=C(N)NCCC[C@H](N)C(=O)O	none (no result: PNC assembly inh)
C[C@@H](C(=O)N[C@@H](CO)Cc1ccccc1)[C@H]1C[C@]1(C)[C@H](NC(=O)OCc1ccccc1)c1ccccc1	none (no result: PNC assembly inh, IMPase cell inh)
CCSc1nc2c(c(-c3ccc(C)o3)c1C#N)CCCC2	PNC assembly inh -100.0
COc1ccc(N=C2C(=Nc3ccc(OC)cc3)N(c3ccc(OC)cc3)C(=S)N2C(=O)c2ccc(OC)cc2)cc1	none
CC1(NC(=O)COc2ccccc2-c2ccccc2)CCS(=O)(=O)C1 (stereo unspecified)	PNC assembly inh -96
COc1ccccc1Oc1c(C)oc2c(CN3CCN(C)CC3)c(O)ccc2c1=O	none
CCN=C(NC#N)SCc1c(F)cccc1Cl	PNC assembly inh -109 (no result: IMPase cell inh)
Cc1nn(Cc2ccccc2)c(C)c1N	PNC assembly inh -90 (no result: IMPase cell inh)
CCCCC[C@H](O)/C=C/C1=C(C/C=C\CCCC(=O)O)C(=O)CC1	none (no result: PNC assembly inh, IMPase cell inh)
O=C(CN1CCN(S(=O)(=O)c2ccc(Br)cc2)CC1)N/N=C/c1cccnc1	PNC assembly inh -90.1
CCOc1ccc(CCNC(=O)C2CCCN(C(=O)N(C)C)C2)cc1OCC (stereo unspecified)	PNC assembly inh -100
S=c1nc(-c2ccccc2)n(Cc2ccco2)c2c1CCCC2	IMPase Li cell 12.6µM
O=c1c(O)cc(C2Oc3cc(O)cc(O)c3CC2O)cc2c(C3Oc4cc(O)cc(O)c4CC3O)cc(O)c(O)c12 (stereo unspecified)	none (no result: PNC assembly inh, IMPase cell inh)
O=C(NCc1ccc2c(c1)OCO2)O[C@@H]1C(=O)c2cc(Br)ccc2O[C@H]1c1ccc2c(c1)OCO2	none (no result: PNC assembly inh, ALOX12 inhib, IMPase cell inh)
CCOC(=O)c1cnc2c(-c3ccc(Cl)cc3)cnn2c1C	none (no result: PNC assembly inh, ALOX12 inhib, IMPase cell inh)
COC(=O)CSc1nc2c(c(-c3ccc(C)o3)c1C#N)CCCC2	none
COc1ccc2[nH]cc(CCNc3ncncc3-c3ccc(C(=O)N(C)C)cc3)c2c1	none (no result: PNC assembly inh, ALOX12 inhib, IMPase cell inh)
Clc1ccc(Cn2nnc(-c3ccccc3)n2)cc1	PNC assembly inh -100
Cc1nc2ccc(Cl)cn2c1C(=O)NN	none (no result: PNC assembly inh, ALOX12 inhib, IMPase cell inh)
Cn1c(Cl)cnc1C1CC(=O)c2cc(Cl)ccc2O1 (stereo unspecified)	PNC assembly inh -112
C=CCc1cccc2cc(C(=O)Nc3ccc(F)cc3)c(=O)oc12	none (no result: IMPase cell inh)
CC(C)(C)CC(=O)Nc1nnc(-c2cccs2)s1	PNC assembly inh inconclusive, IMPase Li cell 11µM
COc1cc2c(cc1OC)CN(Cc1nc3ccsc3c(=O)[nH]1)CC2	PNC assembly inh -83
COc1ccc(N/C=C/C(=O)C(F)(F)F)cc1	none (no result: IMPase cell inh)
CN1CCN(C(=O)NC2CCCCC2)CC1	PNC assembly inh inconclusive
CCn1cc(C(=O)O)c(=O)c2cc(F)c(N/N=C/c3ccccc3[N+](=O)[O-])cc21	none (no result: IMPase cell inh)
CN1[C@H]2CC(OC(=O)[C@H](CO)c3ccccc3)C[C@H]1[C@H]1O[C@H]12 (stereo partly specified)	none (no result: PNC assembly inh, IMPase cell inh, IMPase Li cell)
CCc1nnc(NC(=O)CSc2nc(-c3ccccc3)cc(-c3ccc(F)cc3)c2C#N)s1	IMPase Li cell 10µM
